Five compounds from PubChem BioAssay (EPA / NIEHS) can be followed below.

As a reminder, the AC50 is the concentration giving half of the maximal activity seen.

Structures are written as SMILES. Activity calls are given as the source filed them. How the source made its calls: active means hit-call score of the fitted dose curve at least 0.9, where 1 is the maximum; inactive means score below 0.9.

Holding throughout (details): mRNA level, 48 h; actives raise or lower the signal
Read-out in assay [1]: cysteine-aspartic acid protease (CASP8), CASP8 (gene 841)
Briefly: LTEA_HepaRG_CASP8: Life Technologies and Expression Analysis (LTEA) Assay for cysteine-aspartic acid protease (CASP8) using HepaRG (AID 2283480). The gist of the method:
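HepaRG, 48 h exposure, duplicate wells; 8 conc, half-log from 100 uM, 0.5% DMSO. Serum-free induction medium. CASP8 mRNA by TaqMan qRT-PCR, norm. ACTB/GAPDH/POLR2A; gain/loss fitted vs DMSO.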

Read-out in assay [2]: Pro-epidermal growth factor (Homo sapiens) (UniProt P01133)
Briefly: LTEA_HepaRG_EGF: Life Technologies and Expression Analysis (LTEA) Assay for Epidermal growth factor (EGF) using HepaRG (AID 2283489). The gist of the method: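 HepaRG, 48 h dosing, 100 uM top, half-log x8, 0.5% DMSO. Readout: TaqMan qRT-PCR (Fluidigm array), housekeeping-normalized. Gain or loss of signal fit vs DMSO.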

Read-out in assay [3]: Early growth response protein 1 (EGR1) transcription factor, EGR1 (gene 1958)
The assay is described as follows: LTEA_HepaRG_EGR1: Life Technologies and Expression Analysis (LTEA) Assay for Early growth response protein 1 (EGR1) transcription factor using HepaRG (AID 2283490). The gist of the method:
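Read-out is EGR1 mRNA level by qRT-PCR, normalized to three housekeeping genes and analysed for gain or loss of signal against 0.5% DMSO. Source cells: human HepaRG, treated 48 h at up to 100 uM in half-log dilutions.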

Read-out in assay [4]: Ezrin (EZR), EZR (gene 7430)
The assay is described as follows: LTEA_HepaRG_EZR: Life Technologies and Expression Analysis (LTEA) Assay for Ezrin (EZR) using HepaRG (AID 2283491). The gist of the method: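 Gain or loss of EZR mRNA is scored relative to 0.5% DMSO in human HepaRG cultures treated 48 h with test chemicals in duplicate, eight half-log concentrations from 100 uM.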

Read-out in assay [5]: Fatty Acid-Binding Protein 1 (FABP1), FABP1 (gene 2168)
The assay is described as follows: LTEA_HepaRG_FABP1: Life Technologies and Expression Analysis (LTEA) Assay for Fatty Acid-Binding Protein 1 (FABP1) using HepaRG (AID 2283494). The gist of the method:
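HepaRG, 48 h post-plating switched to serum-free induction medium, then dosed 48 h (duplicate, 8 pts, ≤100 uM, 0.5% DMSO). RNA → Fluidigm TaqMan qRT-PCR, FABP1 normed to ACTB/GAPDH/POLR2A. Bidirectional curve fit vs DMSO.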

Read-out in assay [6]: Glutathione S-Transferase (GSTA2), GSTA2 (gene 2939)
The assay is described as follows: LTEA_HepaRG_GSTA2: Life Technologies and Expression Analysis (LTEA) Assay for Glutathione S-Transferase (GSTA2) using HepaRG (AID 2283497). The gist of the method: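 HepaRG, 48 h dosing, 8-pt half-log CRC from 100 uM, 0.5% DMSO vehicle, n=2; RNA → Fluidigm TaqMan qRT-PCR; GSTA2 vs ACTB/GAPDH/POLR2A; gain/loss fit vs DMSO.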

Read-out in assay [7]: Cytochrome P450 (CYP24A1), CYP24A1 (gene 1591)
The assay is described as follows: LTEA_HepaRG_CYP24A1: Life Technologies and Expression Analysis (LTEA) Assay for Cytochrome P450 (CYP24A1) using HepaRG (AID 2283478). The procedure, abridged:
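HepaRG, 48 h chemical exposure, 8-pt half-log CRC from 100 uM, 0.5% DMSO vehicle, duplicates. Endpoint: CYP24A1 mRNA by Fluidigm TaqMan qRT-PCR, normalized ACTB/GAPDH/POLR2A; gain/loss fit vs DMSO.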

Read-out in assay [8]: Cytochrome P450 (CYP1A2), CYP1A2 (gene 1544)
The assay is described as follows: LTEA_HepaRG_CYP1A2: Life Technologies and Expression Analysis (LTEA) Assay for Cytochrome P450 (CYP1A2) using HepaRG (AID 2283479). The gist of the method:
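CYP1A2 transcript induction or loss, quantified by Fluidigm qRT-PCR against three housekeeping genes, was fitted bidirectionally against 0.5% DMSO controls. Human HepaRG cells received eight half-log concentrations from 100 uM over 48 h.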

Read-out in assay [9]: Cytochrome P450 (CYP2B6), CYP2B6 (gene 1555)
Briefly: LTEA_HepaRG_CYP2B6: Life Technologies and Expression Analysis (LTEA) Assay for Cytochrome P450 (CYP2B6) using HepaRG (AID 2283481). The procedure, abridged: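 HepaRG cells plated 48 h, switched to serum-free induction medium, then dosed 48 h (8 points, half-log from 100 uM, 0.5% DMSO). RNA isolated; CYP2B6 expression measured by qRT-PCR; gain or loss fitted relative to DMSO.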

Read-out in assay [10]: Cytochrome P450 2C19 (Homo sapiens) (UniProt P33261)
Briefly: LTEA_HepaRG_CYP2C19: Life Technologies and Expression Analysis (LTEA) Assay for CYP2C19 using HepaRG (AID 2283482). The procedure, abridged:
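Transcript levels of CYP2C19 were quantified by qRT-PCR after HepaRG cells were treated for 48 hours with test chemicals up to 100 uM (eight half-log concentrations, 0.5% DMSO vehicle). Gain or loss of signal was fitted relative to DMSO.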

Read-out in a further assay: CYP2C8 (gene 1558)
Briefly: LTEA_HepaRG_CYP2C8: Life Technologies and Expression Analysis (LTEA) Assay for CYP2C8 using HepaRG (AID 2283483). The gist of the method: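 CYP2C8 mRNA induction or loss, by qRT-PCR normalized to ACTB/GAPDH/POLR2A, is read in HepaRG cells after 48 h treatment. Concentrations run from 100 uM down in half-log dilutions, with 0.5% DMSO as vehicle and baseline.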

Read-out in a further assay: CYP2C9 (gene 1559)
Briefly: LTEA_HepaRG_CYP2C9: Life Technologies and Expression Analysis (LTEA) Assay for CYP2C9 using HepaRG (AID 2283484). The procedure, abridged:
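Cells plated 48 h, switched to serum-free induction medium, then treated in duplicate for 48 h at eight concentrations (max 100 uM, 0.5% DMSO). RNA then analysed by qRT-PCR for CYP2C9; curves fitted in both directions relative to DMSO.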

Read-out in another assay: CYP2E1 (gene 1571)
The assay is described as follows: LTEA_HepaRG_CYP2E1: Life Technologies and Expression Analysis (LTEA) Assay for CYP2E1 using HepaRG (AID 2283485). The gist of the method:
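HepaRG cells, plated 48 h, then exposed 48 h in serum-free induction medium to eight half-log concentrations from 100 uM in 0.5% DMSO, duplicate. CYP2E1 mRNA by qRT-PCR, normalized to ACTB/GAPDH/POLR2A; bidirectional fit versus DMSO.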

Read-out in another assay: CYP4A11 (gene 1579)
The assay is described as follows: LTEA_HepaRG_CYP4A11: Life Technologies and Expression Analysis (LTEA) Assay for CYP4A11 using HepaRG (AID 2283486). The gist of the method:
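HepaRG, 48 h chem exposure, 8 conc (100 uM top, half-log), 0.5% DMSO vehicle; qRT-PCR readout, housekeeping-gene normalized; bidirectional curve fit vs DMSO baseline.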

Read-out in assay [11]: Cytochrome P450 3A7 (Homo sapiens) (UniProt P24462)
Briefly: LTEA_HepaRG_CYP3A7: Life Technologies and Expression Analysis (LTEA) Assay for CYP3A7 using HepaRG (AID 2283492). The gist of the method:
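Human HepaRG liver cells, 48 h post-plating, switched to serum-free induction medium and exposed in duplicate for 48 h. Dosing: 100 uM top, half-log dilutions, 8 points, 0.5% DMSO vehicle. Read-out: CYP3A7 mRNA, gain or loss fitted against DMSO baseline.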

Read-out in another assay: CYP3A5 (gene 1577)
The assay is described as follows: LTEA_HepaRG_CYP3A5: Life Technologies and Expression Analysis (LTEA) Assay for CYP3A5 using HepaRG (AID 2283493). The procedure, abridged:
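HepaRG cells, plated 48 h then in serum-free induction medium, dosed in duplicate for 48 h with eight half-log concentrations up to 100 uM in 0.5% DMSO. Gene mRNA by Fluidigm TaqMan qRT-PCR, normalized to ACTB, GAPDH, POLR2A.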

Read-out in assay [12]: Cytochrome P450 4A22 (Homo sapiens) (UniProt Q5TCH4)
Briefly: LTEA_HepaRG_CYP4A22: Life Technologies and Expression Analysis (LTEA) Assay for Cytochrome P450 4A22 (CYP4A22) using HepaRG (AID 2283495). The procedure, abridged: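 Readout is CYP4A22 transcript induction or loss, quantified by qRT-PCR and normalized to ACTB, GAPDH and POLR2A. Human HepaRG cells receive test chemicals for 48 h at eight half-log concentrations from 100 uM in 0.5% DMSO.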

Read-out in assay [13]: Cytochrome P450 7A1 (Homo sapiens) (UniProt P22680)
The assay is described as follows: LTEA_HepaRG_CYP7A1: Life Technologies and Expression Analysis (LTEA) Assay for Cytochrome P450 7A1 (CYP7A1) using HepaRG (AID 2283496). The procedure, abridged:
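HepaRG cells plated 48 h, then switched to serum-free induction medium and exposed in duplicate for 48 h to 8-point half-log series from 100 uM in 0.5% DMSO. CYP7A1 mRNA by qRT-PCR (TaqMan), normalized to ACTB/GAPDH/POLR2A; bidirectional fit versus DMSO.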

Read-out in assay [14]: DNA damage-inducible transcript 3 (DDIT3), DDIT3 (gene 1649)
Briefly: LTEA_HepaRG_DDIT3: Life Technologies and Expression Analysis (LTEA) Assay for DNA damage-inducible transcript 3 (DDIT3) using HepaRG (AID 2283488). The procedure, abridged:
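HepaRG cells, 48 h after plating, exposed 48 h in serum-free induction medium to 8 half-log concentrations up to 100 uM in 0.5% DMSO, in duplicate. DDIT3 mRNA measured by TaqMan qRT-PCR, normalized to ACTB, GAPDH and POLR2A. Fitted bidirectionally against DMSO.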

Cytochrome P450 2C19 (Homo sapiens), sequence (P33261 whole entry, looked up): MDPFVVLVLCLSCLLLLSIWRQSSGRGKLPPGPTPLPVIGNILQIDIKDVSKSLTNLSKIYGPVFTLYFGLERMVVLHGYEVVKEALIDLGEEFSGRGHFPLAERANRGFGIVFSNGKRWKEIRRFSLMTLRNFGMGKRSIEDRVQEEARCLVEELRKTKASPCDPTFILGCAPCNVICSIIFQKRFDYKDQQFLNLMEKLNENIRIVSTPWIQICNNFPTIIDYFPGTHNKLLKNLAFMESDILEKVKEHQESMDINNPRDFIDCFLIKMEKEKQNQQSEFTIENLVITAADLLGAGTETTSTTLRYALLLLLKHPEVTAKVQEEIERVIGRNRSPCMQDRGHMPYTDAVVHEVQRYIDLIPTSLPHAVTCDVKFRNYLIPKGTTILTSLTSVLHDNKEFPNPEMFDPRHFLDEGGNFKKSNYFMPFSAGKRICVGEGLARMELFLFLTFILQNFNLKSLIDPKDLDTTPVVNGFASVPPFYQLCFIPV
Cytochrome P450 3A7 (Homo sapiens), sequence (P24462 whole entry, looked up): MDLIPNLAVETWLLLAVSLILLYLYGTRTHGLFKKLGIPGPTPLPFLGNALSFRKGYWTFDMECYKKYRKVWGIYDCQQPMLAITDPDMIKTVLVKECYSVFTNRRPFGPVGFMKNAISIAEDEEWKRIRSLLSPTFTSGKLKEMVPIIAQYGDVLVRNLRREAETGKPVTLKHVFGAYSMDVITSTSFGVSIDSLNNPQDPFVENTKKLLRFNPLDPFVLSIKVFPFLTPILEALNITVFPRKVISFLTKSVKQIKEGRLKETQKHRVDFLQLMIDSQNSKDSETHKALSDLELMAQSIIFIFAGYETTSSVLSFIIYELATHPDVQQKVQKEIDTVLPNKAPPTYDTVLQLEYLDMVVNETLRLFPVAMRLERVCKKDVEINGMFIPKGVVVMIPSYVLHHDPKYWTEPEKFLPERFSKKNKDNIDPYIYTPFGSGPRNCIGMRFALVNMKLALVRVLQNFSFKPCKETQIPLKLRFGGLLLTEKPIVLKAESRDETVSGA

On to `O=C(O)[C@H](O)[C@@H](O)C(=O)O`, for which the outcome in assay [1], in [2], in [3], in [4], in assay [5] and in assay [6] was inactive.

`OCC(CO)(CO)CO`: the call (in assay [7]; in [8]; in [1]; in assay [9]; in assay [10]; in the assay with CYP2C8 (gene 1558)) was inactive. The result (in the assay with CYP2C9 (gene 1559); in the assay with CYP2E1 (gene 1571); with CYP4A11 (gene 1579); in assay [3]; in assay [4]; in assay [11]) was inactive. Also, the compound was classed as inactive (with CYP3A5 (gene 1577); in assay [5]; in assay [12]; in [13]; in assay [6]).

Regarding `Cc1ccc(S(=O)(=O)NC(=O)NN2CCCCCC2)cc1`, the outcome in assay [1], in assay [14], in assay [2], in [3], in assay [4] and in assay [5] was inactive. Further, the compound was classed as inactive in assay [6].

For the compound `CCn1nc(C)c2c1C(=O)NCC(c1ccc(O)cc1)=N2`, the call (in assay [7]; in [1]; in assay [10]; with CYP2C8 (gene 1558); in the assay with CYP2C9 (gene 1559); in the assay with CYP2E1 (gene 1571)) was inactive. The compound was classed as inactive (in assay [14]; in assay [2]; in assay [3]; in assay [4]; with CYP3A5 (gene 1577); in [5]). Further, the call in assay [13] and in [6] was inactive. Also, the AC50 was 34100 nM (active) in assay [8], 32900 nM (active) in assay [9], 27900 nM (active) with CYP4A11 (gene 1579) and 34100 nM (active) in assay [11].

For the compound `COc1cc2c(c(OC)c1OC)-c1ccc(OC)c(=O)cc1[C@@H](NC(C)=O)CC2`, the compound was called inactive in assay [7], in [1], in assay [14], in [2], in [3] and in assay [4]. Besides, the AC50 in [9] was 98.6 nM (active); with CYP2C8 (gene 1558), 95.1 nM (active); in the assay with CYP2C9 (gene 1559) it was 77.7 nM (active); with CYP2E1 (gene 1571), 81.7 nM (active); in the assay with CYP4A11 (gene 1579), 80.4 nM (active); with CYP3A5 (gene 1577), 99.5 nM (active). Moreover, the AC50 in [5] is 106 nM (active); in assay [12] it was 108 nM (active); in assay [13], 95 nM (active); in assay [6], 107 nM (active).
